Measured values taken from ChEMBL document CHEMBL3433997, “St. Jude Leishmania screening dataset” (2016).

Assays:
Type in all cases: functional
[1] = target: Solute carrier family 2, facilitated glucose transporter member 1 (Homo sapiens) (UniProt P11166); test: ST_JUDE_LEISH: Cytotoxicity at 2uM final concentration against transgenic Leishmania Mexicana promastigotes LmGLUT1 that are glucose transport deficient and complemented with the human glucose transporter GLUT1. Activity is measured by DNA content using SYBR green in vitro
Solute carrier family 2, facilitated glucose transporter member 1 (Homo sapiens), sequence (P11166 whole entry): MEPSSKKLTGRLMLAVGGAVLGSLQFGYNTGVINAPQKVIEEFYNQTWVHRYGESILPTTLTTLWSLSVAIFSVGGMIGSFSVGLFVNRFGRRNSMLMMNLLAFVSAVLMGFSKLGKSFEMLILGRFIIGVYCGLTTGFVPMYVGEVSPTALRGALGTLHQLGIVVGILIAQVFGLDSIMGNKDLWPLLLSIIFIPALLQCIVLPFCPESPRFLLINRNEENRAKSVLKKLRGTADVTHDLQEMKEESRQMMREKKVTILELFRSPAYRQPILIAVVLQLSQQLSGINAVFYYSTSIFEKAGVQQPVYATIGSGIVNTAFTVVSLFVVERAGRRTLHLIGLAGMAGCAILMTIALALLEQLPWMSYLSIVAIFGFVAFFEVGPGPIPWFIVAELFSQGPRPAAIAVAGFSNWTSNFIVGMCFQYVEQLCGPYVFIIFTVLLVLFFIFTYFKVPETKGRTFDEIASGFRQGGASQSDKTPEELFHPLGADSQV

[2] = target: Hexose transporter 1 (Plasmodium falciparum) (UniProt O97467); test: ST_JUDE_LEISH: Cytotoxicity at 2uM final concentration against transgenic Leishmania Mexicana promastigotes LmPfHT that are glucose transport deficient and complemented with the Plasmodium falciparum hexose transporter. Activity is measured by DNA content using SYBR green in vitro
[3] = target: Glucose transporter (Leishmania mexicana) (UniProt O61059); test: ST_JUDE_LEISH: Cytotoxicity at 2uM final concentration against transgenic Leishmania Mexicana promastigotes LmGT2 that are glucose transport deficient and complemented with the L. Mexicana glucose transporter 2. Activity is measured by DNA content using SYBR green in vitro

Compound	inhibition [1]	inhibition [2]	inhibition [3]
CCN(CCCN1CCCCC1)c1cc(C)nc(Nc2ccc(C)cc2C)n1	1.88%	1.53%	2.76%
COc1ccc2nccc([C@H](O)CN3CCC(NCc4nc5cccc(F)c5[nH]4)CC3)c2c1	3.63%	1.1%	2.36%
Cc1cccc2nc(-c3ccc(-c4cccc(NC(=O)C(=O)c5cccn5C)c4)cc3)[nH]c12	4.58%	2.19%	2.29%
Cc1ccccc1N1CCN(c2ccc(C(=O)NC3CC3)cn2)CC1	10.9%	8.46%	4.25%
O=C(NOCCCCOc1ccc(Cl)c(Cl)c1)c1ccccc1	-2.66%	-2.61%	-1.29%
COc1ccc(C(=C(C)CC(C)C(=O)O)c2ccccc2)cc1 (centres undefined)	-0.12%	-0.23%	0.28%
CCC(C)OC(=O)C1=C(C)NC2=C(C(=O)CC(c3ccc(OC)c(OC)c3)C2)C1c1ccc(O)cc1 (centres undefined)	3.25%	1.77%	1.8%
COc1ccccc1CCNc1nc(C)cc(N[C@@H](CC(C)C)C(=O)Nc2ccccc2)n1	4.84%	6.02%	-0.58%
CSC1=NC(C)(C)CC2(CC(c3cccc(C)c3)c3cc(Cl)c(O)cc3O2)N1 (centres undefined)	0.95%	1%	0.47%
c1ccc(-c2ccc3c(Nc4ccc5[nH]ccc5c4)ccnc3c2)nc1	-1.13%	0.56%	-0.96%
O=C1NC(=O)C(c2ccc(Cl)cc2)=C1Nc1cccc(S(=O)(=O)C(F)(F)F)c1	1.37%	0.65%	1.48%
CC(C)(C)NCC(O)COc1ccc(Cl)cc1C1=NNC(=O)CC1 (centres undefined)	1.53%	1.45%	0.82%
CCCCCCSc1nnc(COc2cccc3ccccc23)n1-c1ccc(OC)cc1	11%	12.1%	10.3%
CN(C)C(=O)c1cccc(COc2ccc(N3C(N)=NC(N)=NC3(C)C)cc2Cl)c1	1.73%	1.77%	-0.58%
O=C(Nc1cccc(CN2CCCN(Cc3ccc(O)cc3)CC2)c1)c1cccc(C(F)(F)F)c1	10.5%	9.62%	11.3%
O=C(NCCCCCN1CCCN(C(=O)Nc2ccc(F)c(C(F)(F)F)c2)CC1)C1CC1c1ccc(Cl)c(Cl)c1 (centres undefined)	2.53%	2.1%	0.2%
Nc1c2c(nc3ccc(NC(=O)CCCCCCc4ccccc4)cc13)CCCC2	-2.4%	-2.24%	-3.57%

Compound	inhibition [1]	inhibition [2]	inhibition [3]
O=C(Nc1ccc(-c2ccc(-c3nc4cc(C(F)(F)F)ccc4[nH]3)s2)cc1)c1c[nH]cn1	3.09%	7.24%	8.27%
CCN1CCN(CCCNc2c3ccc(Cl)cc3nc3ccc(O)cc23)CC1	0.03%	0.02%	0.06%
COc1ccc(-n2ccnc2SCC(=O)Nc2cc(C(F)(F)F)ccc2Cl)c(OC)c1	12.8%	11.2%	7.95%
CCCC(N)C(=O)NC1CCN(c2c(F)c(N)c3c(=O)c(C(=O)O)cn4c3c2Oc2ccccc2-4)C1 (centres undefined)	82.5%	82.6%	76.2%
Brc1ccsc1-c1nc(NC2CCN(Cc3ccccc3)CC2)no1	-0.23%	5.86%	-0.38%
COc1cc2nc(NCC3CCCO3)n3nc(-c4ccccc4)nc3c2cc1OC (centres undefined)	8.44%	6.19%	2.53%
CC1CNC(c2ccc(NC(=O)c3ccc(C(=O)Nc4ccc(C5=NC(C)CN5)cc4)cc3)cc2)=N1 (centres undefined)	8.16%	7.31%	0.91%
Cc1ccc(-c2ccc3c(c2)C=C(C(=O)NC2CCN(CCNC(=O)c4cccc(C(F)(F)F)c4)CC2)CCC3)cc1	5.7%	7.43%	7.77%
COc1ccc2ncc(C#N)c(CCN3CCC(NCc4cnc5c(c4)OCCO5)CC3)c2n1	11.4%	15.9%	6.56%
COC[C@H]1CCCN1Cc1ccc(-c2ccc(-c3nc4ccccc4[nH]3)s2)cc1	2.15%	1.84%	1.25%
O=C(NCc1ccc2c(c1)OCO2)c1nn(CCN2CCC(N3CCCC3)CC2)cc1-c1ccc(Cl)c(Cl)c1	2.53%	0.54%	0.75%
CC(C)C[C@H]1c2[nH]c3ccc(Cl)cc3c2CCN1C(=O)CCc1ccccc1	3.74%	2.53%	-0.65%
N=C(N)NC(=O)Nc1ccc(Cl)c(Cl)c1	3.47%	-2.48%	-1.06%
COc1ccc2nccc(N3CCN(CCNCc4ccc5c(n4)NC(=O)CS5)CC3)c2c1	1.43%	0.73%	0.44%
CC(=O)Nc1cccc(C(=O)Nc2cccc(-c3cccc(-c4nc5cc(F)ccc5[nH]4)c3)c2)c1	3.73%	3.51%	7.22%
Cc1cc(NC(=O)Nc2ccc(Cl)cc2F)c2ccccc2n1	3.45%	4.56%	1.56%
